Assay results as given in PubChem BioAssay.
Calls of active or inactive are those of the source.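 The calls were made as follows: active = inhibition above the hit cutoff set in the earlier primary screen (cut at about 27% in these data); inactive = the rest.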

The compounds below were run against Protein phosphatase methylesterase 1 (Homo sapiens) (UniProt Q9Y570) (assay: PME-1 inhibitor activity retest, confirmation, biochemical, fluorescence polarization, FP-Rh probe, triplicate (AID 2171;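 also: 0% = enzyme with DMSO and 100% = wells lacking PME-1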)). Conditions: recombinant PME-1, FP-Rh probe fluorescence polarization; at 5.9 µM; hits give high values.
Sequence of Protein phosphatase methylesterase 1 (Homo sapiens) (Q9Y570 whole entry, looked up): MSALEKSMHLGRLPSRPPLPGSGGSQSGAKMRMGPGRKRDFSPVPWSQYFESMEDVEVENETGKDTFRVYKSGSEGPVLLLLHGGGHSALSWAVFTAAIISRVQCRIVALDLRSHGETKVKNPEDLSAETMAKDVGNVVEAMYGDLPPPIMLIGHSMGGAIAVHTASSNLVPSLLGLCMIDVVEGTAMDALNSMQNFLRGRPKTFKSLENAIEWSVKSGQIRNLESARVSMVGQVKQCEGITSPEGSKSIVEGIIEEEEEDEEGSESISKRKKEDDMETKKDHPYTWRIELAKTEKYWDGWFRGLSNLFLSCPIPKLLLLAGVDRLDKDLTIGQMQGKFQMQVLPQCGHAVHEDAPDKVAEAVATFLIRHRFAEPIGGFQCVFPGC
Cc1cc(NS(=O)(=O)c2ccc(Nc3nc(-c4sc(NC(=O)c5ccccc5)nc4C)cs3)cc2)no1 was tested, and the inhibition was 70.6% (active). Cc1ccc(S(=O)(=O)N2CCN(C(=O)Cn3cnc4c3c(=O)n(C)c(=O)n4C)CC2)cc1C was tested, and the inhibition was 20.7% (inactive). With Cc1ccc(S(=O)(=O)Oc2cccc(/C=N/Nc3ccc(C(=O)O)cc3)c2)cc1 the inhibition was 94% (active). For Cc1ccc(/C=N/Nc2ccnc3cc(Cl)ccc23)c(C)c1, the inhibition was 53.3% (active). CN(C)c1ccc(NC(=O)Nc2cccc(Cl)c2)cc1 was tested, and the inhibition was 19.8% (inactive). For Cc1cc(C)c2c(N)c(C(=O)NN)sc2n1, the inhibition was 10.5% (inactive). COc1cccc(NC(=O)Nc2ccc3c(c2)N(C)C(=O)CS3)c1 was tested, and the inhibition was 9.42% (inactive). In the case of CCCN(CCC)CCCNC(=O)c1cn(CC)c2ccc(S(=O)(=O)N(C)C3CCCCC3)cc2c1=O, the inhibition is reported as 50.9% (active). With CCOC(=O)c1c2c3c(cccc3n(C)c1=O)C(=O)c1ccccc1-2 the inhibition was 21% (inactive). For CC(C)c1ccc2[nH]c(O)c(N=NC(=O)c3cccc(S(=O)(=O)N4CCCCC4)c3)c2c1, the inhibition was 58.3% (active). In the case of CCn1c(CSc2nnc(-c3ccncc3)n2CCOC)nc2cc(C(=O)O)ccc21, the inhibition is reported as 51.1% (active). With CCCCN(CCCC)CCNC(=O)c1cn(CC)c2ccc(S(=O)(=O)N(C)C3CCCCC3)cc2c1=O the inhibition was 85% (active). With Nc1c(C(=O)Nc2cccc(C(=O)O)c2)sc2nc3c(cc12)CCCC3 the inhibition was 30.8% (active). In the case of Cc1nn(-c2ccc(Br)cc2)c(=O)c2ccccc12, the inhibition is reported as 4.4% (inactive). In the case of COc1ccc(C(=O)c2oc3ccc(OC)cc3c2N)cc1, the inhibition is reported as 29.6% (active). For COc1cc2c(cc1NC(=O)Nc1cccc(C)c1)oc1ccccc12, the inhibition was 12.2% (inactive). With Cc1cc(Br)ccc1N=C1NC(=O)CS1 the inhibition was -3.07% (inactive). In the case of CN(C)S(=O)(=O)c1ccc(-c2csc(N/N=C/c3ccc(O)cc3)n2)cc1, the inhibition is reported as 25% (inactive). O=c1ccc2ccc(Oc3ccc([N+](=O)[O-])cc3[N+](=O)[O-])cc2o1 was tested, and the inhibition was 25.6% (inactive). With O=[N+]([O-])c1ccc(N/N=C/c2ccccc2O)cc1 the inhibition was 10.8% (inactive). In the case of O=C(CNc1ccc2ccccc2c1)N/N=C/c1ccc(OC(=O)/C=C/c2ccco2)cc1, the inhibition is reported as 11.7% (inactive). Cc1c(C(=O)N/N=C/c2ccc(O)c(Br)c2)sc(N)c1C#N was tested, and the inhibition was 49.7% (active). COc1ccc2[nH]c(O)c(N=NC(=O)c3ccc(NS(=O)(=O)c4cccs4)cc3)c2c1 was tested, and the inhibition was 19.4% (inactive). In the case of COc1ccc(/C=N/Nc2cc(C)nc3ccc(Br)cc23)cc1, the inhibition is reported as 12.9% (inactive). In the case of Brc1ccc(/C=N/Nc2nc3ccccc3o2)cc1, the inhibition is reported as 22.2% (inactive).
